According to PubChem BioAssay (NCATS):
Values joined by “and” are separate entries in the source; they are usually repeats but may differ in a detail not shown here. Identical values can stand only once. Results filed as inconclusive are left out. Some structures have more than one record in an assay (separate samples or runs), and their calls can disagree. Active and inactive are the calls of the source. Calls come from the whole dose curve; as a rule, active = well fitted curve in the direction sought with a large enough effect; inconclusive = small, poorly fitted or top-dose-only effect, or another doubt; inactive = no such curve, though single readings can be large; an effect the other way counts as inactive or inconclusive.

Tests used:
[1] = molecular target: Cytochrome P450 3A7 (Homo sapiens) (UniProt P24462); assay: Cytochrome P450 family 3 subfamily A member 7 (CYP3A7) small molecule antagonists: luciferase biochemical qHTS assay (AID 1963596); details: P450-Glo CYP3A7 enzyme luminescence, 1 h; series mostly up to 57.4 µM; note: % is set by controls: 0 for no effect and ±100 for the full control effect; nearly all actives have a fitted effect of over 40% in size
Method in brief: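 Compounds were screened in qHTS format for interference with CYP3A7 turnover of a proluciferin substrate. Reactions ran 1 h at room temperature after NADPH regeneration solution was added, then luciferin product was detected by luminescence.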

[2] = Viability qHTS for spleen associated tyrosine kinase inhibitor (SYKi) naive MV4-11 cells (AID 1963823); details: MV4-11 AML viability, CellTiter-Glo luminescence, 72 h; series mostly up to 45 µM; note: nearly all actives have a fitted effect of over 40% in size; note: potency is the fitted concentration of half-maximal effect
Method in brief: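 SYKi-naive MV4-11 AML cells, 500 per well, were exposed to library compounds for 72 hr at 37 C, 5% CO2. Viability was then read by CellTiter-Glo luminescence after 10 min at room temperature.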

[3] = Viability qHTS for spleen associated tyrosine kinase inhibitor (SYKi) drug resistant MV4-11 cells (AID 1963824); details: SYKi-resistant MV4-11 viability, CellTiter-Glo, 72 h; series mostly up to 45 µM; note: nearly all actives have a fitted effect of over 35% in size; note: potency is the fitted concentration of half-maximal effect
Method in brief: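 SYK-inhibitor-resistant MV4-11 AML cells were seeded at 500 per well onto compound and cultured 72 hours (37 °C, 5% CO2). CellTiter-Glo was then added, and after 10 min at room temperature, luminescence gave viability.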

[4] = Cellular viability qHTS for adrenocortical cancer (ACC) cell line NCI-H295R (AID 1963990); details: CellTiter-Glo ATP luminescence, 48 h; series mostly up to 46.1 µM; note: nearly all actives have a fitted effect of over 60% in size; note: potency is the fitted concentration of half-maximal effect
Method in brief: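 IC50 and maximal efficacy derive from four-parameter logistic modelling of titration curves, with reads scaled between DMSO-only wells (0%) and doxorubicin hydrochloride (100% inhibition). Compounds spanned up to 46 uM over 48 h.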

[5] = Quantitative highthroughput screen to assess conditional lethalithy of NOMO1 cells grown in RPMI1640 with untreated serum (RPMI+s) (AID 1963876); details: NOMO1 AML cells in RPMI+serum, CellTiter-Glo viability, 48 h; series mostly up to 45.8 µM; note: nearly all actives have a fitted effect of over 35% in size; note: potency is the fitted concentration of half-maximal effect;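 for Viability: 100% = DMSO wells and 0% = empty wells without cells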
Method in brief: (§1)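 Each medium arm—HPLM with 10% dialyzed FBS, or RPMI1640 with 5 mM glucose and 10% untreated or dialyzed FBS—was screened against an 11-point, 3-fold compound titration for 48 h at 37 °C, with CellTiter-Glo luminescence as endpoint.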

[6] = Quantitative highthroughput screen to assess conditional lethalithy of SEM cells grown in RPMI1640 with dialyzed fetal bovine serum (RPMI+ds) (AID 1963884); details: SEM B-ALL cells, RPMI+dialyzed FBS, CellTiter-Glo viability, 48 h; series mostly up to 45.8 µM; note: nearly all actives have a fitted effect of over 35% in size; note: potency is the fitted concentration of half-maximal effect;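 for Viability: 100% = DMSO control wells and 0% = empty wells without cells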
Method in brief: as §1

[7] = Cellular viability qHTS for adrenocortical cancer (ACC) cell line SW-13 (AID 1963989); details: SW-13 ACC cells viability, CellTiter-Glo, 48 h; activity (max response): stronger effect = lower value;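 note: cells grown in serum-free medium with ITS supplement; % is set by controls: 0 for no effect and ±100 for the full control effect; nearly all actives have a fitted effect of over 65% in size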
Method in brief: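 Luminescent ATP read-out (CellTiter-Glo, 20 min at room temperature) measured metabolically competent SW-13 cells after 48 h compound treatment. Final concentrations spanned up to 46 uM; bortezomib served as positive control.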

[8] = Quantitative highthroughput screen to assess conditional lethalithy of NOMO1 cells grown in RPMI1640 with dialyzed fetal bovine serum (RPMI+ds) (AID 1963877); details: NOMO1 in RPMI+dialyzed FBS viability, ATP luminescence, 48 h; series mostly up to 45.8 µM; note: nearly all actives have a fitted effect of over 30% in size; note: potency is the fitted concentration of half-maximal effect;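 for Viability: 100% = DMSO control wells and 0% = empty wells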
Method in brief: as §1

[9] = Quantitative highthroughput screen to assess conditional lethalithy of NOMO1 cells grown in Human Plasma-Like Medium with dialyzed fetal bovine serum (HPLM+ds) (AID 1963878); details: NOMO1 AML cells in HPLM+ds, CellTiter-Glo viability, 48 h; series mostly up to 45.8 µM; note: nearly all actives have a fitted effect of over 35% in size; note: potency is the fitted concentration of half-maximal effect;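 for Viability: 100% = DMSO wells and 0% = empty wells on each plate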
Method in brief: as §1

[10] = Quantitative highthroughput screen to assess conditional lethalithy of P12 Ichikawa cells grown in Human Plasma-Like Medium with dialyzed fetal bovine serum (HPLM+ds) (AID 1963879); details: ATP luminescence, 48 h; Potency: viability; series mostly up to 45.8 µM; note: nearly all actives have a fitted effect of over 35% in size; note: potency is the fitted concentration of half-maximal effect
Method in brief: as §1

[11] = Quantitative highthroughput screen to assess conditional lethalithy of P12 Ichikawa cells grown in RPMI1640 with dialyzed fetal bovine serum (RPMI+ds) (AID 1963880); details: ATP luminescence, 48 h; Potency: P12-Ichikawa viability; series mostly up to 45.8 µM; note: nearly all actives have a fitted effect of over 35% in size; note: potency is the fitted concentration of half-maximal effect;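 for Viability: 100% = DMSO wells and 0% = empty wells on each plate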
Method in brief: as §1

[12] = Quantitative highthroughput screen to assess conditional lethalithy of SEM cells grown in Human Plasma-Like Medium with dialyzed fetal bovine serum (HPLM+ds) (AID 1963882); details: SEM B-ALL cells in HPLM+ds, CellTiter-Glo viability, 48 h; series mostly up to 45.8 µM; note: nearly all actives have a fitted effect of over 35% in size; note: potency is the fitted concentration of half-maximal effect
Method in brief: as §1

[13] = Quantitative highthroughput screen to assess conditional lethalithy of SEM cells grown in RPMI1640 with unreated serum (RPMI+s) (AID 1963883); details: SEM B-ALL cells, CellTiter-Glo viability, 48 h; series mostly up to 45.8 µM; note: nearly all actives have a fitted effect of over 35% in size; note: potency is the fitted concentration of half-maximal effect;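 for Viability: 100% = DMSO wells and 0% = empty wells without cells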
Method in brief: as §1

[14] = Quantitative highthroughput screen to assess conditional lethalithy of P12 Ichikawa cells grown in RPMI1640 with untreated serum (RPMI+s) (AID 1963881); details: ATP luminescence, 48 h; Potency: viability; series mostly up to 45.8 µM; note: nearly all actives have a fitted effect of over 35% in size; note: potency is the fitted concentration of half-maximal effect;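 for Viability: 100% = DMSO wells and 0% = empty wells without cells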
Method in brief: as §1

Chain of Cytochrome P450 3A7 (Homo sapiens) (P24462 whole entry, looked up): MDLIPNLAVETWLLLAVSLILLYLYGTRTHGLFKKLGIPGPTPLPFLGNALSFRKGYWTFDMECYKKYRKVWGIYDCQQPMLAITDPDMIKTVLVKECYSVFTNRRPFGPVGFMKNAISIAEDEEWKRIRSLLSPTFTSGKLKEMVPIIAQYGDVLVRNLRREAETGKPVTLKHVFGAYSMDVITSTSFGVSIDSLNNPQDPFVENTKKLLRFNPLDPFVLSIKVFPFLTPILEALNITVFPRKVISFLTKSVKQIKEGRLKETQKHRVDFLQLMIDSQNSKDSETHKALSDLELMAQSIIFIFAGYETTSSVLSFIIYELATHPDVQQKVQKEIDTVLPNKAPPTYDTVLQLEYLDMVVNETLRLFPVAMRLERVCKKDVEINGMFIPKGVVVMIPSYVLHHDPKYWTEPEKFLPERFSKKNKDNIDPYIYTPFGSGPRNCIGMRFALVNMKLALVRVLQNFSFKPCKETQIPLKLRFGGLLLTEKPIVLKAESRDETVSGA

CCCCCCCCCCCCCCCCN
inactive: Potency [1] | Potency [2] | Potency [3] | Potency [4]

CNc1nc(Nc2cnn([C@H]3CCN(C4COC4)C[C@@H]3F)c2Cl)ncc1C(F)(F)F
inactive: Potency [1] | activity (max response) [7] -2.31% | Potency [4]
active: Potency [2] 1.3 µM | Potency [5] 1.66 µM | Potency [6] 2.34 µM

OC[C@H]1O[C@@H](OCCc2ccc(O)cc2)[C@H](O)[C@@H](O)[C@H]1O
inactive: Potency [1] | Potency [2] | Potency [5] | Potency [8] | Potency [9] | Potency [10] | Potency [11] | Potency [12] | Potency [6] | activity (max response) [7] -16.3%

CC(N)C12CC3CC(CC(C3)C1)C2 (stereo not drawn)
inactive: Potency [1] | Potency [2] | Potency [12] | Potency [13] | Potency [6] | Potency [4]
active: Potency [9] 10.5 µM | Potency [10] 26.4 µM

CC(C)(C)c1ccc(C(O)CCCN2CCC(C(O)(c3ccccc3)c3ccccc3)CC2)cc1 (stereo not drawn)
inactive: Potency [1]
active: Potency [2] 21.1 µM | Potency [3] 11.9 µM | Potency [4] 4.11 µM

NC(CSCC(=O)O)C(=O)O (stereo not drawn)
inactive: Potency [1] | Potency [2] | Potency [3] | Potency [4]

Cc1c(NC(=O)c2cccnc2)c(=O)n(-c2ccccc2)n1C
inactive: Potency [1] | Potency [2] | Potency [3] | Potency [4]

COC(=O)c1cccnc1
inactive: Potency [1] | Potency [2] | activity (max response) [7] 5.78%

C=C(CC)C(=O)c1ccc(OCC(=O)O)c(Cl)c1Cl
active: Potency [2] 13.3 µM | Potency [3] 15 µM | Potency [4] 9.2 µM
inactive: Potency [1]

O=C(NC(Cc1cc(=O)[nH]c2ccccc12)C(=O)O)c1ccc(Cl)cc1 (stereo not drawn)
inactive: Potency [1] | Potency [2] | Potency [5] | Potency [8] | Potency [9] | Potency [10] | Potency [11] | Potency [14] | Potency [12] | Potency [13] | Potency [6] | activity (max response) [7] 7.09% and -3.01% | Potency [4]

CN1C(C(=O)Nc2ccccn2)=C(O)c2sccc2S1(=O)=O
inactive: Potency [1] | Potency [10] | Potency [11] | Potency [14] | Potency [12] | Potency [13] | Potency [6] | activity (max response) [7] 0.0862% and -19.6% | Potency [4]
750 nM (active) and inactive: Potency [2]

O=c1[nH]cnc2c1ncn2[C@H]1CC[C@@H](CO)O1
inactive: Potency [1] | Potency [2] | Potency [6] | activity (max response) [7] 1.58% | Potency [4]
active: Potency [11] 16.6 µM | Potency [12] 18.7 µM

C[C@@H](CN1CC(=O)NC(=O)C1)N1CC(=O)NC(=O)C1
active: Potency [5] 0.469 µM | Potency [8] 0.332 µM | Potency [10] 0.372 µM | Potency [11] 0.59 µM | Potency [14] 0.833 µM | Potency [12] 0.0935 µM | Potency [13] 0.0662 µM | Potency [6] 0.0743 µM
inactive: Potency [1] | Potency [2] | activity (max response) [7] 3.22% and 6.64% | Potency [4]

C[C@@H](c1ncncc1F)[C@](O)(Cn1cncn1)c1ccc(F)cc1F
inactive: Potency [1] | Potency [2] | Potency [5] | Potency [8] | Potency [9] | Potency [10] | Potency [11] | Potency [14] | Potency [12] | activity (max response) [7] -12.4% | Potency [4]

O=c1[nH]c2cc(C(F)(F)F)c(N3CCOCC3)cc2n(CP(=O)(O)O)c1=O
inactive: Potency [1] | Potency [2] | Potency [3] | Potency [4]

OC(CN1CCC(Cc2ccc(F)cc2)CC1)c1ccc(Cl)cc1 (stereo not drawn)
active: Potency [2] 5.31 µM
inactive: Potency [1] | Potency [5] | Potency [8] | Potency [9] | Potency [10] | Potency [11] | Potency [14] | Potency [12] | Potency [13] | Potency [6] | activity (max response) [7] -8.69% | Potency [4]

Cc1nc(NC(=O)N2CCC[C@H]2C(N)=O)sc1-c1ccnc(C(C)(C)C(F)(F)F)c1
inactive: Potency [1]
active: Potency [2] 13 µM | Potency [3] 11.6 µM and 16.6 µM | Potency [4] 11.2 µM

CN(C)CCOC(=O)C(c1ccccc1)C1(O)CCCC1 (stereo not drawn)
inactive: Potency [1] | Potency [2] | activity (max response) [7] 6.08%

COc1cc(C(=O)NCCCCCC(=O)O)cc(OC)c1OC
inactive: Potency [1] | Potency [2] | activity (max response) [7] 6.24% | Potency [4]

CCOC(=O)C(=O)c1csc(NC=O)n1
inactive: Potency [1] | Potency [2] | activity (max response) [7] 8.44% | Potency [4]

Cc1c(C(C)C)c(=O)n(-c2ccccc2)n1C
inactive: Potency [1] | Potency [2] | activity (max response) [7] -5.23% | Potency [4]

C[C@@H]1CCC[C@H](C)N1
inactive: Potency [1] | Potency [2] | activity (max response) [7] 4.32% | Potency [4]

C[C@H](NC(CCc1ccccc1)C(=O)O)C(=O)N1CCC[C@H]1C(=O)O (stereo partly drawn)
inactive: Potency [1] | Potency [2] | activity (max response) [7] 8.08% | Potency [4]

COc1cc(C)nc(-n2nc(C)cc2OC)n1
inactive: Potency [1] | Potency [2] | activity (max response) [7] 11%

CC(C)(C)NC[C@H](O)COc1cccc2c1CCCC2=O
active: Potency [2] 11.9 µM
inactive: Potency [1] | activity (max response) [7] -13.3% | Potency [4]

OC1(c2ccccc2)CCNCC1
inactive: Potency [1] | Potency [2] | activity (max response) [7] 4.15% | Potency [4]

Nc1nc2ncc(CNc3ccc(C(=O)N[C@@H](CCC(=O)O)C(=O)O)cc3)nc2c(=O)[nH]1
inactive: Potency [1] | Potency [2] | activity (max response) [7] 12.3% | Potency [4]

O=c1cc[nH]c(=O)[nH]1
inactive: Potency [1] | Potency [2] | activity (max response) [7] 7.94% | Potency [4]
